Screens from PubChem BioAssay.
TRAIL sens C8 – viability loss with TRAIL in NB7+C8 cells, primary screen, TRAIL sensitizer project, cell-based, ATPlite luminescence. inhibition (viability loss, TRAIL sensitization), % at 10 µM. 360,000 tested, 1% active;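 active = compounds causing at least 50% loss of cell viability in the single-dose screen, relative to plate controls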
Platelet DG rel – inhibitors of platelet dense granule secretion, primary screen, cell-based, MLPCN, human platelets | human platelet-rich plasma, SFLLRN dense granule ATP release, luminescence | 300,000 tested, 0.22% active | inhibition, %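 (compounds screened at 7.5 µM in platelet-rich plasma)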;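 active = mean replicate score, as percent of positive control, at or above 50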
STAT3 inh-1 – IL-6 driven STAT3 reporter inhibitors, primary screen, U3A cells, luciferase, luminescence, MLSCN library; IL-6 STAT3-luciferase reporter; host cell line lacks STAT1; inhibition, % at 5.5 µM; 190,000 tested, 0.89% active;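 active = inhibition above the mean inhibition across all screened compounds plus 3 SD, cut at about 44% in these data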;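 note: 0% = DMSO only wells and 100% = 100 µM nifuroxazide control wells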
STAT1 inh – STAT1 signaling inhibitors, primary screen, cell-based, HTS, luciferase reporter; inhibition, % at 5.5 µM; 200,000 tested, 0.35% active; AID 920, 2007; NIH 3T3 STAT1-luciferase reporter, IFN-gamma, luminescence;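 active = inhibition above a set limit, the mean inhibition across all tested compounds plus 3 SD, cut at about 34% in these data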;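 note: 0% = IFN-gamma with DMSO and 100% = IFN-gamma with 300 µM nifuroxazide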
PPC-1+TRAIL kill – compounds killing PPC-1 cancer cells with TRAIL present, primary screen, TRAIL potentiator project, ATPLite luminescence, uHTS; PPC-1 cells + TRAIL, ATPLite viability luminescence; cell killing (% activity), % at 4 µM or 5 µM; 220,000 tested, 0.41% active;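 active = cell killing above 50% in the first pass at 4 µM, then a duplicate retest at 5 µM averaging 50% or more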;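 note: plate controls were cells with TRAIL plus DMSO for no effect and medium-only wells lacking cells for full effect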
STAT3 inh-2 – STAT3 reporter inhibitors, retest of hits, confirmation, U3A cells, luciferase, luminescence. inhibition, % at 5.7 µM. IL-6 STAT3 luciferase reporter; cell line lacks STAT1. AID 1265, 2008. 1,200 tested, 45% active. shares compounds with STAT3 inh-1;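 active = inhibition above the hit cutoff computed for the primary STAT3 screen, cut at about 44% in these data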;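 note: 0% = IL-6 plus DMSO and 100% = IL-6 plus nifuroxazide control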
NFkB inh STAT3ct – NF-kB reporter inhibitors in human cells, confirmation, counter-screen for STAT3 inhibitor project, cell-based, HEK293T, luciferase, TNF-alpha stimulus. shares compounds with STAT3 inh-1. TNF-alpha induced. inhibition, % at 5.7 µM. 1,200 tested, 36% active;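 active = inhibition above the mean of solvent-only control wells plus 3 SD, cutoff set per campaign, cut at about 13% in these data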;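 note: 0% = TNF-alpha with DMSO and 100% = TNF-alpha with MG high control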
STAT1 inh STAT3c – STAT1 reporter inhibitors, IFN-gamma induced, confirmation, counter-screen for STAT3 inhibitor project, cell-based, NIH 3T3, luciferase luminescence. NIH 3T3 STAT1-luciferase reporter. shares compounds with STAT3 inh-1. inhibition, % at 5.7 µM. 1,200 tested, 27% active;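 active = inhibition above the mean plus 3 SD of solvent-only control wells, limit set per screening run, cut at about 16% in these data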;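 note: 0% = DMSO with IFN-gamma and 100% = nifuroxazide control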
Numbers without * were called inactive. The list is not random: actives were taken first. Their share in the collection is about 1.6%.

How did O=C(Nc1ccc2c(c1)OCO2)c1cc(C2CCCCN2C(=O)CCCc2ccccc2)on1 (centres undefined) do in these assays?
TRAIL sens C8: 4.2

What do the screens show for `COc1ccc(CCN2C(=O)C3C4C=CC(C3C2=O)C2C(=O)N(CCc3ccc(OC)c(OC)c3)C(=O)C42)cc1OC` (centres undefined)?
TRAIL sens C8: 8.9; Platelet DG rel: -0.1; STAT3 inh-1: 67.6*; STAT1 inh: 13.7; PPC-1+TRAIL kill: 33.8; STAT3 inh-2: 65.7*; NFkB inh STAT3ct: 29.1*; STAT1 inh STAT3c: 12.5

What do the screens show for `CCOC(=O)N1CCC(N2Cc3cccc(C(=O)Nc4ccc(F)cc4)c3C2=O)CC1`?
TRAIL sens C8: -2.3; Platelet DG rel: -5.4; STAT3 inh-1: -0.8; STAT1 inh: 1.4; PPC-1+TRAIL kill: 25.5

What do the screens show for `Cn1c(OCC2CCCO2)nc2cc(-c3ccccc3)sc2c1=O` (centres undefined)?
TRAIL sens C8: 4.3

Results for O=C1CCCN1c1ccc(S(=O)(=O)N2CCC(c3ccccc3)CC2)cc1 ?
TRAIL sens C8: 11.7; Platelet DG rel: 3.6; STAT3 inh-1: 69.1*; STAT1 inh: 3.8; PPC-1+TRAIL kill: 15.2; STAT3 inh-2: 55.8*; NFkB inh STAT3ct: 12.4; STAT1 inh STAT3c: 9.9

How did CCOc1ccc(N=c2scc(-c3ccc(OC)cc3)n2CCO)cc1 do in these assays?
TRAIL sens C8: 7.9; Platelet DG rel: 5.7; STAT3 inh-1: 58.8*; STAT1 inh: 2.7; PPC-1+TRAIL kill: 3.2; STAT3 inh-2: 17.6; NFkB inh STAT3ct: -1.9; STAT1 inh STAT3c: -4.7

What do the screens show for `CC(C)C[C@@H]1NC(=O)[C@H](C(C)C)NC(=O)c2cc([N+](=O)[O-])cc(I)c2NCC[C@@H](C(N)=O)NC1=O`?
Platelet DG rel: 9.5; STAT3 inh-1: -11.4; STAT1 inh: 9.4; PPC-1+TRAIL kill: 14.9

How did CCCOc1ccc(/C=N/NC(=S)Nc2ccccc2[N+](=O)[O-])c(O)c1 do in these assays?
Platelet DG rel: -30.7; STAT3 inh-1: 92.0*; STAT1 inh: 2.8; PPC-1+TRAIL kill: 37.5; STAT3 inh-2: 48.5*; NFkB inh STAT3ct: -10.6; STAT1 inh STAT3c: -8.2

Results for CCCCn1nnnc1C(c1cccc2ccccc12)N1CCN(C/C=C/c2ccccc2)CC1 (centres undefined) ?
TRAIL sens C8: 3.7

Results for COc1cc(CN2CCNC(=O)C2CC(=O)NC2CCCC2)cc(OC)c1 (centres undefined) ?
TRAIL sens C8: -21.5; Platelet DG rel: -0.3

What do the screens show for `O=C(Nc1cccc(Cl)c1)Nc1ccnc(-c2cccnc2)n1`?
TRAIL sens C8: 2.1; Platelet DG rel: -1.3; STAT3 inh-1: 54.9*; STAT1 inh: -2.5; PPC-1+TRAIL kill: 12.4; STAT3 inh-2: 64.6*; NFkB inh STAT3ct: -4.4; STAT1 inh STAT3c: 10.8

What do the screens show for `O=C(O)c1ccccc1-c1ccccc1C(=O)Nc1ccc2c(c1)CCC2`?
TRAIL sens C8: 10.5; Platelet DG rel: -7.3

Results for COc1ccccc1-c1cc(C(F)(F)F)nc(S(=O)(=O)CCCC(=O)NC(C)C)n1 ?
TRAIL sens C8: -2.1; Platelet DG rel: -4.6; STAT3 inh-1: 10.7; STAT1 inh: 22.6; PPC-1+TRAIL kill: -14.3

How did Cc1ccc(Nc2nnc(SCC(=O)Nc3cccc(S(=O)(=O)NC4=NCCCCC4)c3)s2)cc1 do in these assays?
TRAIL sens C8: 36.5; Platelet DG rel: -6.7; STAT3 inh-1: 11.2; STAT1 inh: 1.0; PPC-1+TRAIL kill: 16.3

How did CC(C)C(=O)Nc1ccc(NC(=O)c2ccccn2)cn1 do in these assays?
TRAIL sens C8: 48.3*; Platelet DG rel: 1.0; STAT3 inh-1: 53.2*; STAT1 inh: 8.8; PPC-1+TRAIL kill: 19.7; STAT3 inh-2: 15.9; NFkB inh STAT3ct: -21.5; STAT1 inh STAT3c: -42.3

Results for O=C(COc1ccc(CO)cc1)Nc1ccc(F)cc1 ?
TRAIL sens C8: -3.8; Platelet DG rel: 1.1; STAT3 inh-1: -4.6; STAT1 inh: -2.5; PPC-1+TRAIL kill: 25.3
